From PubChem BioAssay AID1259312 (Keith Lab, Institute of Cancer Science, University of …, 2017) come the findings set out here.

The campaign covered roughly 4,500 compounds. About 200 (4.4%) were called active. Only a selection was taken, and actives are over-represented in it overall. A number with no mark means an inactive call.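 How the source made its calls: active means cell survival measured by absorbance rises more than 2.5-fold over infected cells without compound; inactive means the rest.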

The nature of the experiment: survival after telomere uncapping, modulators, primary screen, cell-based (AID 1259312).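 Further: virus expresses mutant telomerase RNA that uncaps telomeres and kills cells; compound added 2 days after infection so exposure lasts 3 days.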 The note with it: HCT116 + Ad-hTR-mut, MTT, 5 d; at 10 µM, active compounds read high.
As for `C=CCN(CC=C)C(=O)C1c2ccccc2Oc2ccccc21`, the fold change was -1.36.
Regarding `N#Cc1c(C(F)(F)F)cc(-c2cccs2)oc1=S`, the fold change was -2.59.
The figure for `O=c1oc(-c2cccc(F)c2)nc2ccc(Br)cc12` is -1.47; for `CCCCc1sc(-c2c(C#N)c(N)nc3c2CCCC3)cc1[N+](=O)[O-]` it is -2.22; for `O=[N+]([O-])c1cccc(S(=O)(=O)N2CCCC2)c1` it is 3.3 (active).
As for `O=[N+]([O-])c1ccc(S(=O)(=O)n2cnc3ccccc32)cc1`, the fold change is 3.41 (active).
`OC(c1nc2ccccc2[nH]1)C(O)c1nc2ccccc2[nH]1` (stereo unspecified): the fold change was 3.31 (active).
The figure for `COC(=O)C1=C(CSCc2ccco2)NC(=O)NC1c1ccc(C)cc1C` (stereo unspecified) is -1.35.
For the compound `Oc1ccc2c(c1)c1c3n2CCNC3CCC1` (stereo unspecified), the fold change was -1.09.
Take `O=S(=O)(Nc1ccc2c(c1)OCO2)c1ccc(Cl)cc1`: the fold change is -1.43.
The figure for `COc1ccc2nc(N=C(N)N)nc(C)c2c1` is 1.75; for `Cc1ccc(S(=O)(=O)NC2CCCC2)cc1` it is -1.31; for `COc1cccc(OC)c1-c1noc(CSc2nc3ccccc3o2)n1` it is -1.15.
The entry for `Oc1ccc(Br)cc1/C=N/c1nccs1` is “inactive”; for `Cc1nccn1CCC1CCNCC1` it is 3.27 (active).
The figure for `O=C(COc1ccc(Cl)cc1Cl)NCC1CCCO1` (stereo unspecified) is -1.41.
Regarding `Cc1[nH]nc2c1C1(CCSCC1)C(C#N)=C(N)O2`, the fold change is -1.42.
The figure for `N#CC1=C(N)OC2=C(C(=O)CCC2)C1c1ccc(Br)s1` (stereo unspecified) is -1.06; for `c1ccc(-c2nc(-c3ccccn3)nc(-c3ccccn3)n2)nc1` it is 3.31 (active).
For `O=S(=O)(c1ccccc1)N1CCN(c2ccccc2)CC1`, the fold change is -1.03.
The figure for `CSc1nc2ccccc2n1Cc1ccccc1Cl` is 1.29.
As to `Cc1cc2c(cc1C)-c1c(ssc1=Nc1ccc(S(N)(=O)=O)cc1)C(C)(C)N2`, the fold change was -1.69.
The figure for `NC(=O)c1no[n+]([O-])c1C(N)=O` is -1.25; for `NS(=O)(=O)c1ccc(N=Cc2cccs2)cc1` it is 5.47 (active).
The figure for `CCOC(=O)c1c(N)sc(C(=O)N2CCCCC2)c1C` is -1.62; for `CCCCNC(=O)OCCSC(=S)NCCC` it is 2.45.
The figure for `Cc1cc(C)n2[nH]c(=O)c([N+](=O)[O-])c2n1` is 1.66.
For `CC(=O)Nc1sc2c(c1C(N)=O)CCCC2`, the fold change was -1.98.
Consider `CN1C(=O)COc2ccc(S(=O)(=O)N3CCOCC3)cc21`, for which the fold change was -1.01.
In the case of `OC(c1ccccc1)c1nc2ccccc2[nH]1` (stereo unspecified), the fold change was -1.08.
The figure for `NC(=O)c1c(NC(=O)CN2CCCCC2)sc2c1CCCC2` is -1.75; for `O=c1c2ccccc2c2nc3c(c(-c4cccc(Br)c4)c12)c(=O)c1ccccc13` it is -1.26.
Regarding `[O-][n+]1onc(N=Nc2no[n+]([O-])c2-c2ccccc2)c1-c1ccccc1`, the fold change is 2.99 (active).
The figure for `CCn1c(-c2ccccc2)nn(CN2CCOCC2)c1=S` is 1.15; for `C=CCOC(=O)c1sc(NC(=O)c2ccco2)nc1C` it is -1.45.
The figure for `Cc1[nH]nc2c1C1(CCCCC1)C(C#N)=C(N)O2` is -1.09; for `Cc1ccnc(SC2CC(=O)N(c3ccc4ccccc4c3)C2=O)n1` (stereo unspecified) it is -1.04; for `COC(=O)c1nonc1N` it is -1.05.
The figure for `CC(C)(C)c1ccc(C(N2CCCCC2)P(=O)(c2ccccc2)N2CCCCC2)cc1` (stereo unspecified) is -1.12; for `CC1(C)O[C@@H]2[C@H](O1)[C@@H](CO)O[C@H]2n1cnc2c(N)ncnc21` it is -1.14; for `CC1=NN(c2ccccc2)C(=O)/C1=C\c1cn(-c2ccccc2)nc1C12CC3CC(CC(C3)C1)C2` it is -2.06.
For `CC1(C)Nc2ccccc2-c2c1ssc2=S`, the fold change was 4.78 (active).
The figure for `O=S(=O)(Nc1ccc(Br)cc1)c1ccc(Cl)cc1` is 1.91.
With `O=S(=O)(NCc1ccco1)c1ccc(Br)cc1`, the fold change was 2.26.
For the compound `Cc1nc2sc3c(c2c(=O)n1N)CCC3`, the fold change is -1.06.
The figure for `CN1CCC2(CC1)C(C#N)=C(N)Oc1n[nH]c(C(=O)OC(C)(C)C)c12` is -1.08; for `N#CC1=C(N)C(C#N)(C#N)C(c2ccc(Cl)cc2Cl)C2CCCC=C12` (stereo unspecified) it is -4.43.
For `NNC(=O)C(=O)Nc1nccs1`, the fold change is -2.19.
The figure for `CCCSc1nnc(-c2ccc(Cl)cc2Cl)o1` is 2.03.
Take `Nc1cccc(S(=O)(=O)N2CCCC2)c1`: the fold change is -1.08.
As to `c1ccc2c(Cc3ccncc3)c3ccccc3nc2c1`, the fold change was -1.25.
As for `Cc1nnc(SCC(=O)Nc2sc3c(c2C#N)CCC3)s1`, the fold change is -1.54.
Consider `Cc1c(C(C)C)c(=O)n(-c2ccc(S(=O)(=O)NC3CC3)cc2)n1C`, for which the fold change was -2.25.
The figure for `NC(=O)CCCc1c[nH]c2ccccc12` is 1.03; for `COc1ccc(OC)c(NS(=O)(=O)c2ccc(Cl)cc2)c1` it is 1.33.
Turning to `COc1ccc(S(=O)(=O)Nc2cc(Cl)c(Cl)cc2Cl)cc1`, the fold change is 3.11 (active).
As for `O=C1CC(=O)N(c2ccc(Br)cc2)N1`, the fold change is -1.32.
Consider `CCOC(=O)CN(C1=NS(=O)(=O)c2ccccc21)c1ccccc1`, for which the fold change is 1.02.
As to `CN1CC=C2C(C#N)=C(N)C(C#N)(C#N)C(c3ccc(F)cc3)[C@H]2C1` (stereo partly specified), the fold change is -37.3.
The figure for `O=c1[nH]c(=O)c2cc3c(=O)[nH]c(=O)c3cc12` is 2.77 (active); for `N#C/C(=C/c1ccncc1)C(N)=S` it is -1.8.
Regarding `Cc1cc(NS(=O)(=O)c2ccc(N)cc2)no1`, the fold change is -1.35.
The figure for `COc1ccc(C(=CCl)c2ccc(OC)c(Br)c2)cc1Br` is -2.67; for `O=C(Nc1ccccc1)Nc1snnc1C(=O)O` it is 4.77 (active).
With `O=C(CCCc1c[nH]c2ccccc12)NCCSc1ccccc1`, the fold change is -1.53.
As for `O=C(Cc1cccs1)NC1CCCCCC1`, the fold change was -2.19.
The figure for `Fc1ccc(-c2nc3sc(-c4ccc(F)cc4)nc3s2)cc1` is -2.41; for `NC(=S)NCCC[C@H](N)C(=O)O` it is 1.05.
The figure for `Fc1ccc(-c2cnc3ccccc3n2)cc1` is -2.09; for `CCOC(=O)c1csc(N)n1` it is 2.59 (active); for `Fc1ccc(CSc2nnc(SCc3ccccc3F)s2)cc1` it is -1.07.
The figure for `N#CC1(C#N)C(c2ccc(O)cc2)C(C(=O)c2ccccc2)N2c3ccccc3C=CC21` (stereo unspecified) is 1.02; for `O=C1c2ccc([N+](=O)[O-])cc2C(=O)N1Cc1nc2ccccc2c(=O)o1` it is -5.24; for `Cn1c(=O)oc2ccc(S(=O)(=O)Nc3ccc4c(c3)CCN4S(C)(=O)=O)cc21` it is -1.03.
In the case of `O=C(CC1NC(=O)N(C2CCCCC2)C1=O)NCC12CC3CC(CC(C3)C1)C2` (stereo unspecified), the fold change was -1.28.
With `CC(C)=NNc1nccc2ccccc12`, the fold change was -1.17.
`O=C(Nc1sc2c(c1C(=O)O)CCCCC2)c1cccs1`: the fold change was -1.49.
Turning to `CC(C)(C)c1cc(C(C)(C)C)c(O)c(C(C)(C)C)c1`, the fold change is -1.04.
`O=S(=O)(Nc1ccc(Cl)cc1)c1ccc(NS(=O)(=O)c2ccc3c(c2)OCCO3)cc1`: the fold change is -1.18.
With `COc1ccc(C2C3CCC=C3C(C#N)=C(N)C2(C#N)C#N)c(OC)c1` (stereo unspecified), the fold change was 1.26.
Consider `O=[N+]([O-])c1ccc(NCCc2cccs2)nc1`, for which the fold change was 2.58 (active).
The figure for `O=C(O)CN(CP(=O)(O)O)CP(=O)(O)O` is -4.38.
The figure for `CN(Cc1cc([N+](=O)[O-])c(O)c2ncccc12)C1CCCCC1` is 3 (active); for `N[C@@H](CSCC(=O)O)C(=O)O` it is 2.87 (active).
The figure for `Clc1ccc(N=Cc2cccc3ccccc23)nc1` is 1.13; for `CN(C)c1ccc(/C=C2\C(=O)ON=C2c2cccc(I)c2)cc1` it is -1.18; for `COC(=O)C1=C(C)OC(N)=C(C#N)C1c1cccs1` (stereo unspecified) it is -1.65.
As to `O=[N+]([O-])c1ccc(Cl)c(S(=O)(=O)N2CCOCC2)c1`, the fold change is 3.45 (active).
With `O=S(=O)(Nc1cccnc1)c1cc(Cl)ccc1Cl`, the fold change was 1.16.
The figure for `Cc1cc(C)nc(/N=C(/N)Nc2ccc(C)c([N+](=O)[O-])c2)n1` is -1.56; for `Cc1cc(C)c(O)c(C(CC(C)C)c2cc(C)cc(C)c2O)c1` it is -4.02.
As for `O=C(O)CC1CCCCO1` (stereo unspecified), the fold change is -1.75.
For the compound `Oc1c(Br)cc(Br)cc1C=Nc1cc(Cl)ccc1Cl`, the fold change entry was “inactive”.
The figure for `O=C1CCCN1c1ccc([N+](=O)[O-])cc1` is 4.37 (active); for `CC1CC2=C(C(=O)O1)C(c1cccs1)C(C#N)=C(N)O2` (stereo unspecified) it is 2.62 (active).
The entry for `O=c1c(C=NCc2cccs2)c(C(F)(F)F)[nH]n1-c1nc2ccccc2s1` is “inactive”.
Take `O=S(=O)(Nc1nc2ccccc2nc1N1CCOCC1)c1ccccc1`: the fold change is -1.42.
The figure for `NCCCNc1ccc(Cl)cc1[N+](=O)[O-]` is -1.5.
The figure for `CCSCCOC(=O)C1=C(C)NC2=C(C(=O)CCC2)C1c1ccsc1` (stereo unspecified) is -1.16.
The figure for `Cc1[nH][nH]c(=O)c1C1(C(C#N)C#N)C2CC3CC(C2)CC1C3` (stereo unspecified) is 2.9 (active); for `c1ccc(-c2nonc2N=Nc2nonc2-c2ccccc2)cc1` it is -1.26.
On to `O=[N+]([O-])c1ccc(-n2nnc3ccccc32)c([N+](=O)[O-])c1`, for which the fold change was -1.31.
Take `CCc1nnc(NC(=O)CN(C)CCC#N)s1`: the fold change was -1.46.
Turning to `COc1cc(CSC(=N)N)c([N+](=O)[O-])cc1OC`, the fold change was -1.68.
Consider `O=c1[nH]nc(CSCc2csc(-c3ccccc3)n2)[nH]1`, for which the fold change result was “inactive”.
Take `CN(C)CCCNc1ccc([N+](=O)[O-])cc1Cl`: the fold change is 3.8 (active).
As to `CN1CCN(c2nc3ccccc3nc2N2CCN(C)CC2)CC1`, the fold change was 2.65 (active).
Take `NNC(=O)c1cccc(C(=O)NN)n1`: the fold change is 2.7 (active).
Turning to `O=C(Nc1nonc1NC(=O)c1ccc2c(c1)OCO2)c1ccc2c(c1)OCO2`, the fold change is -1.22.
The figure for `O=C1NC(=S)N/C1=C/c1c(F)cccc1Cl` is 1.33; for `Nc1cc(N2CCOCC2)ccc1[N+](=O)[O-]` it is 3.38 (active).
